Test results taken from PubChem BioAssay (EPA / NIEHS).
Calls of active or inactive are those of the source. Rule for the calls: active = hit-call score of the fitted dose curve at least 0.9, where 1 is the maximum; inactive = score below 0.9.

Read-out: Monocyte Chemoattractant Protein-1 (MCP1), CCL2 (gene 6347)
Experiment: BSK_4H_MCP1: BioMAP Diversity Plus: 4H Assay for Monocyte Chemoattractant Protein-1 (MCP1) Biomarker Activity (AID 2283018)
Conditions: primary human endothelial cells (HUVEC); actives raise or lower the signal
Procedure: BSK_4H is a cell-based, multiplexed-readout assay that uses umbilical vein endothelium, a human vascular primary cell, with measurements taken at 24 hours after chemical dosing in a 96-well plate.BSK_4H_MCP1 is an assay component measured in the BSK_4H assay. It measures MCP-1 antibody related to regulation of gene expression using ELISA technology.Data from the assay component BSK_4H_MCP1 was analyzed into 1 assay endpoint. This assay endpoint, BSK_4H_MCP1, was analyzed with bidirectional fitting relative to DMSO as the negative control and baseline of activity. Using a type of binding reporter, gain or loss-of-signal activity can be used to understand changes in the signaling as they relate to the gene CCL2. Furthermore, this assay endpoint can be referred to as a primary readout, because this assay has produced multiple assay endpoints where this one serves a signaling function. To generalize the intended target to other relatable targets, this assay endpoint is annotated to the cytokine intended target family, where the subfamily is chemotactic factor.
The levels of cell surface (or secreted, indicated by the prefix "s") biomarker endpoints were measured by ELISA. Overt cytotoxicity to cells in confluent adherent cultures (all systems other than the BT system) was assessed by measuring total protein levels using sulforhodamine B (SRB) staining in parallel cultures at the time of biomarker measurements, indicated as SRB endpoints. For proliferation assays for adherent cell types, individual cell types are cultured at sub-confluence and relative cell numbers quantified by SRB staining at time points optimized for each system (48 h: 3C and CASM3C systems; 72 h: BT and HDF3CGF systems; 96 h: SAg system). SRB was performed by staining cells with 0.1% SRB after fixation with 10% TCA and reading wells at 560 nm.Viability and proliferation of PBMC (T cells) was quantified by Alamar Blue reduction for the SAg and BT systems. For PBMC viability (referred to as PBMC Cytotoxicity within the assay endpoint names), cells were plated (75,000/well in a 96-well plate) and then chemical samples added for 1 h before addition of activators, SEB and TSST-1 (20 ng/mL final concentration each). Cells were incubated for 90 h. Then, Alamar Blue (20 uL/well) (Invitrogen, Cat DAL1100) was added for 6 h, and the plates were read with a fluorescence microplate reader at 546/580 nm (excitation/emission). For PBMC proliferation, cells were plated and activated as above but incubated for only 16 h prior to addition of Alamar Blue. Plates were read after 6 h.

| Compound | outcome | AC50 |
| --- | --- | --- |
| O=C(O)c1ccccc1C(=O)OCc1ccccc1 | inactive |  |
| COc1cccc([C@H](O)C2CCN(CCc3ccc(F)cc3)CC2)c1OC | inactive |  |
| Clc1cc(Cl)c2c(c1)N=C1CCCCCN1C2 | inactive |  |
| CC(C)(c1cc(Br)c(O)c(Br)c1)c1cc(Br)c(O)c(Br)c1 |  | 26.6 µM (active) |
| CN1C(=O)N(c2ccccc2Br)Cc2cnc(Nc3ccc4c(c3)OCC(CO)O4)nc21 (stereo not given) |  | 2.11 µM (active) |
| Oc1ccc2ccccc2c1 | inactive |  |
| c1ccc2n[nH]nc2c1 | inactive |  |
| CCCCOC(=O)CC(CC(=O)OCCCC)(OC(C)=O)C(=O)OCCCC | inactive |  |
| O=C1O[C@H]([C@@H](O)CO)C(O)=C1O | inactive |  |
| COc1cc(C(=O)NC2CCN(C)CC2)ccc1Nc1ncc2c(n1)N(C1CCCC1)CC(F)(F)C(=O)N2C |  | 5.15 µM (active) |
| Cc1ncc(CO)c(CO)c1O | inactive |  |
| CC(O)CC(C)(C)O (stereo not given) | inactive |  |
| CC1(C)NC(=O)N(c2ccc([N+](=O)[O-])c(C(F)(F)F)c2)C1=O | inactive |  |
| CCN(Cc1cccc(S(=O)(=O)O)c1)c1ccc(C(=C2C=CC(=[N+](CC)Cc3cccc(S(=O)(=O)O)c3)C=C2)c2ccccc2S(=O)(=O)[O-])cc1 | inactive |  |
| CC[C@H](NC(=O)c1cc(F)ccc1NS(=O)(=O)c1cccc2cccnc12)c1ccccc1 | inactive |  |
| CN(C[C@@H](CC[N+]12CCC(C3CCCCC3)(CC1)CC2)c1ccc(Cl)c(Cl)c1)C(=O)c1cc(C(F)(F)F)cc(C(F)(F)F)c1 |  | 27.2 µM (active) |
| CN1C(=O)CC[C@H]1c1cccnc1 | inactive |  |
| CCCCCc1ccc(N)cc1 | inactive |  |
| O=C1CCC(C2CCCCC2)CC1 | inactive |  |
| CCO[Si](CCCNC(N)=O)(OCC)OCC | inactive |  |

| Compound | outcome | AC50 |
| --- | --- | --- |
| CCCCCCCCCCCO | inactive |  |
| NCc1cccc(C2CCN(C(=O)c3ccc(C#Cc4ccccc4F)o3)CC2)c1 |  | 20 µM (active) |
| C[C@]12CC[C@@H]3c4ccc(O)cc4CC[C@H]3[C@@H]1CCC2=O | inactive |  |
| C[C@]12CC[C@@H]3c4ccc(O)cc4CC[C@H]3[C@@H]1CC[C@H]2O | inactive |  |
| CC(C)(C)c1cc(/C=C2\SC(N)=NC2=O)cc(C(C)(C)C)c1O |  | 20 µM (active) |
| c1ccc(C[n+]2cccc3ccccc32)cc1 | inactive |  |
| Cc1cc2c(cc1C(F)(F)F)N(C(=O)Nc1ccc(Oc3cccnc3C)nc1)CC2 | inactive |  |
| CCCOC(=O)c1cc(O)c(O)c(O)c1 | inactive |  |
| COc1ccc2cc(S(=O)(=O)N[C@H](CC(=O)N[C@H](Cc3ccc(CN4[C@H](C)CCC[C@@H]4C)cc3)C(=O)N(C)C(C)C)c3ccc4c(c3)OCO4)ccc2c1 |  | 8.16 µM (active) |
| Cc1cccc2ccccc12 | inactive |  |
| Cc1ccc2oc(CN(Cc3ccccc3)C(=O)Nc3c(F)cc(F)cc3F)c(-c3ccc(Cl)cc3)c2c1 | inactive |  |
| O=c1c(-c2ccc(O)cc2)coc2cc(O)cc(O)c12 |  | 8.42 µM (active) |
| CCN(CC)C(=O)c1cc(S(=O)(=O)Cc2ccccc2)c(N2CCC(c3ccccc3)CC2)cc1N(CC)CCN(C)C |  | 18.7 µM (active) |
| CCCC(=O)OCCC(C)C | inactive |  |
| CC/C(=C(/CC)c1ccc(O)cc1)c1ccc(O)cc1 |  | 15.9 µM (active) |
| CCCCCCCCCC(=O)O | inactive |  |
| NC(=O)c1nc(-c2cccc(-c3cc(F)ccc3OCC(F)(F)C(F)(F)F)c2)n[nH]1 |  | 29.3 µM (active) |
| c1ccc2ccccc2c1 | inactive |  |
| Cc1cn([C@H]2C[C@H](N=[N+]=[N-])[C@@H](CO)O2)c(=O)[nH]c1=O | inactive |  |
| O=C1c2ccccc2C(=O)N1CCc1noc(-c2ccc(CN3CCCCCC3)s2)n1 | inactive |  |
